Experimental data from PubChem BioAssay (NCATS).
Inconclusive results are not listed. Activity calls are given as the source filed them. Unless noted, the call rests on the fitted dose curve; in most records, active means well fitted curve in the direction sought with a large enough effect; inconclusive means small, poorly fitted or top-dose-only effect, or another doubt; inactive means no such curve, though single readings can be large; an effect the other way counts as inactive or inconclusive. *1 amine or outer side, *2 acyl side, *3 side chain or, on linkers, in order; H or OH if unused. Where a SMILES comes first, the peptide text is derived from it. [ ]: non-standard residue; d: D form. X13 = O=C(C(CC(O)CO)O[*:1])[*:2]; NMeV = CN[CH](C(=O)O)C(C)C; NMeA = CN[CH](C)C(=O)O; βAla = NCCC(=O)O

How the values were obtained:
[1] = P-glycoprotein substrates identified in KB-8-5-11 adenocarcinoma cell line, qHTS therapeutic library screen (AID 1346987); further: nearly all actives have a fitted effect of over 65% in size
Summary of the method: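 Human cervical adenocarcinoma KB-8-5-11 cells, selected in colchicine to over-express P-gp and assayed without it, were exposed for 72 h to titrated compounds. An ATP-based luminescent viability signal gave AC50.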

[2] = tested on: Zika virus NS2B-NS3 protease (unlinked complex); assay: Primary screen GU Rhodamine qHTS for Zika virus inhibitors: Unlinked NS2B-NS3 protease assay (AID 1347159); further: on the % scale 0 is the no-effect control and ±100 the full control effect; nearly all actives have a fitted effect of over 60% in size
Summary of the method: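 In dose–response format, inhibition of unlinked protease (25 nM) was measured with 1.5 microM bis-peptide Rhodamine110 substrate. Aprotinin served as the intraplate control.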

[3] = tested on: Zika virus NS2B-NS3 protease (linked construct); assay: Primary screen NINDS Rhodamine qHTS for Zika virus inhibitors (AID 1347160); further: nearly all actives have a fitted effect of over 55% in size
Summary of the method: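 Each compound, titrated, sat 15 min with 25 nM linked protease before 1.5 microM Rhodamine110 substrate went in. Fluorescence gain over the next 15 min, in pH 8.0 Tris with Tween 20, gave Hill-fitted curves.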

[4] = target: Peroxisome proliferator-activated receptor alpha (Homo sapiens) (UniProt Q07869); assay: qHTS assay for small molecule agonists of the peroxisome proliferator-activated receptor alpha (PPARalpha) signaling pathway (AID 651778); conditions: PathHunter PPARalpha complementation, chemiluminescence, 6 h; stronger effect = higher value; further: % of control where 0% means no effect
Summary of the method: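 Chemiluminescence from complemented enzyme reported PPARalpha activation in cells after 6 hr of compound treatment at 37 C. The detection reagent was incubated for 60 min at room temperature, and compounds were scored as agonists.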

[5] = qHTS assay for small molecule agonists of the antioxidant response element (ARE) signaling pathway measured by Nrf2-dependant transcriptional activity - cell viability counter screen (AID 720653; active means well fitted curve in the direction sought with a large enough effect in the repeat runs; an effect the other way counts as inactive or inconclusive; further: on the % scale 0 is the no-effect control and ±100 the full control effect); conditions: ARE-bla HepG2 viability, CellTiter-Glo ATP luminescence, 16 h; stronger effect = lower value
Summary of the method: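 Cytotoxicity counter screen: intracellular ATP quantified by CellTiter-Glo luminescence in the same ARE-bla HepG2 plates, after 16 h compound exposure and a 2 h beta-lactamase substrate step.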

[6] = qHTS assay for cell viability of HEK293 cells (AID 743288); conditions: ATP luminescence (CellTiter-Glo), 18 h, stronger effect = lower value; further: on the % scale 0 is the no-effect control and ±100 the full control effect; nearly all actives have a fitted effect of over 50% in size
Summary of the method: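 Quantitative high-throughput screen: compounds were pinned onto parental HEK293 cells (2,000 per well) after a minimum 5 h settling at 37 C, incubated 18 h at 37 C, and intracellular ATP measured by luciferase luminescence.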

[7] = qHTS assay for cell viability of the p53RE-bla HCT-116 cell line (AID 743292); further: on the % scale 0 is the no-effect control and ±100 the full control effect; nearly all actives have a fitted effect of over 55% in size
Summary of the method: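 Luminescent ATP quantitation (CellTiter-Glo) served as the viability read-out; reagent was added after 16 h compound exposure at 37 C and read after 30 min at room temperature. Cells: p53RE-bla HCT-116, 4,000 per well.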

[8] = target: Nuclear receptor ROR-gamma (Homo sapiens) (UniProt P51449); assay: qHTS assay for small molecule antagonists of the retinoid-related orphan receptor gamma (ROR-gamma) signaling pathway (AID 651802);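 further: CHO cells with doxycycline-induced ROR-gamma expression; luciferase reporter luminescence driven by ROR response element; series mostly up to about 92 µM; on the % scale 0 is the no-effect control and ±100 the full control effect; nearly all actives have a fitted effect of over 60% in size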
Summary of the method: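 Doxycycline-induced reporter activity in engineered CHO cells (TET-inducible ROR, RORE-LUC) was measured by luminescence after 16hr compound exposure at 37C.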

[9] = qHTS assay for small molecule agonists of the antioxidant response element (ARE) signaling pathway measured by Nrf2-dependant transcriptional activity (AID 720636; active means well fitted curve in the direction sought with a large enough effect in the repeat runs; an effect the other way counts as inactive or inconclusive;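 further: HepG2 cells with an ARE-driven luciferase reporter; % of control where 0% means no effect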)
Summary of the method: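 HepG2 ARE-luc reporter line, 1% dialyzed FBS; 6 hr attachment at 37 C, compound pinned in, 16 hr at 37 C/5% CO2; ONE-Glo, 30 min RT, luminescence read.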

[10] = qHTS assay for small molecule antagonists of the retinoid-related orphan receptor gamma (ROR-gamma) signaling pathway - cell viability counter screen (AID 720652; active means well fitted curve in the direction sought with a large enough effect in the repeat runs; an effect the other way counts as inactive or inconclusive;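 further: CHO reporter cells with doxycycline-induced ROR-gamma expression; series mostly up to about 92 µM; compound exposure lasted 16 hr before ATP read; on the % scale 0 is the no-effect control and ±100 the full control effect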)
Summary of the method: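 ATP-based viability readout in the ROR-gamma reporter CHO cells after 16 hr compound exposure under doxycycline induction.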

Chain of Peroxisome proliferator-activated receptor alpha (Homo sapiens) (Q07869 whole entry, looked up): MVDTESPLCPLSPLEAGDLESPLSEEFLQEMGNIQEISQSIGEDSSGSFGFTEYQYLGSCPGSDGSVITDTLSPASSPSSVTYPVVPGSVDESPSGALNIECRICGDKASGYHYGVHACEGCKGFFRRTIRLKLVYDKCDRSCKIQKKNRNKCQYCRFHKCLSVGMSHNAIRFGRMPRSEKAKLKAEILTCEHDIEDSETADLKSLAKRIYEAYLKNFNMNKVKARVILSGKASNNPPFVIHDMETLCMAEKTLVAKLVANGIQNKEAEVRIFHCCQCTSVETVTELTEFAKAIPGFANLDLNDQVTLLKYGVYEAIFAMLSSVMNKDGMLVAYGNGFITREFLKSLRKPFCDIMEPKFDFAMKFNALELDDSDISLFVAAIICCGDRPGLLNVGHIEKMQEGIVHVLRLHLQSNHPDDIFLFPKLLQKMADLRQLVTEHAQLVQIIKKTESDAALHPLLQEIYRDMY
Chain of Nuclear receptor ROR-gamma (Homo sapiens) (P51449 whole entry, looked up): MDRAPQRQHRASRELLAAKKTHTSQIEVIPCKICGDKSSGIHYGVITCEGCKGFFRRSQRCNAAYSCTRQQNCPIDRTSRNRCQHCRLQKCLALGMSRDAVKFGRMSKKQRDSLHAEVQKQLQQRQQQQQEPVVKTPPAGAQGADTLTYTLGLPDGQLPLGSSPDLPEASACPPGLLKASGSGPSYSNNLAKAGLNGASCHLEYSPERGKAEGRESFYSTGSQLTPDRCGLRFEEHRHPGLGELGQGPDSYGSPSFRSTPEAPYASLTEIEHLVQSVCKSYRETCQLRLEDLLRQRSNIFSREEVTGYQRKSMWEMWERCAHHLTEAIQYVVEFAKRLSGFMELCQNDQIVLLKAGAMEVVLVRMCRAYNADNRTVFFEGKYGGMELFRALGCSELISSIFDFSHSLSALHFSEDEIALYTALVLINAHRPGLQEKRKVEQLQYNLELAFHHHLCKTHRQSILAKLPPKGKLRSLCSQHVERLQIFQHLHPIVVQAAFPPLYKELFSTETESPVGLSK

CC1CCC2C(C(=O)O)=CC3(O)CC(C)(C)CC123 (stereo unspecified)
inactive: Potency [1] | Potency [2] | Potency [3]

CC1CCC2C(C)(C)C(O)C(O)CC2(C)C12Cc1c(O)cc(CO)c(C=O)c1O2 (stereo unspecified)
inactive: Potency [1] | Potency [3]

C=CC(C)(O)CCC1C(C)(O)CCC2C(C)(C)CCCC21C (stereo unspecified)
inactive: Potency [1] | Potency [3]

C[C@@H]1CC[C@]2(C(=O)O)CC[C@]3(C)C(=CCC4[C@@]5(C)C[C@@H](O)[C@H](O)[C@@](C)(CO)C5CC[C@]43C)C2[C@H]1C (stereo partly specified)
inactive: Potency [1] | Potency [3]

CC(=O)c1c(C)cccc1O[C@@H]1O[C@H](CO)[C@@H](O)[C@H](O)[C@H]1O
inactive: Potency [1] | Potency [3]

CCOC(=O)COc1ccc2c(c1)C[C@@H](NC[C@H](O)c1cccc(Cl)c1)CC2
inactive: Potency [1] | Potency [2] | Potency [3]

COc1cc(C(O)C2COC(c3ccc(OC4OC(CO)C(O)C(O)C4O)c(OC)c3)C2CO)ccc1O (stereo unspecified)
inactive: Potency [1] | Potency [3]

O=C(/C=C/C=C/c1ccc2c(c1)OCO2)N1CCCCC1
inactive: max response [4] -0.461% | max response [5] 3.3% | max response [6] -12.5% | outcome [7] | Potency [1] | Potency [2] | Potency [3]

COc1ccc(C(=O)OC2C3C=COC(OC4OC(CO)C(O)C(O)C4O)C3C3(CO)OC23)cc1OC (stereo unspecified)
inactive: Potency [1] | Potency [3]

On1ncc(C2CCNCC2)c1-c1cccc(-c2ccccc2)c1
inactive: Potency [1] | Potency [2] | Potency [3]

OC[C@@]1(O)CO[C@H](OC[C@H]2O[C@@H](OCCc3ccccc3)[C@H](O)[C@@H](O)[C@@H]2O)[C@@H]1O
inactive: Potency [1] | Potency [2] | Potency [3]

CC1(C)CC[C@]2(C(=O)O[C@@H]3O[C@H](CO[C@@H]4O[C@H](CO)[C@@H](O)[C@H](O)[C@H]4O)[C@@H](O)[C@H](O[C@@H]4O[C@H](CO)[C@@H](O)[C@H](O)[C@H]4O)[C@H]3O)[C@H](O)C[C@]3(C)C(=CCC4[C@@]5(C)CC[C@H](O[C@@H]6OC[C@@H](O)[C@H](O)[C@H]6O)[C@@](C)(C(=O)O)C5CC[C@]43C)[C@@H]2C1 (stereo partly specified)
inactive: outcome [1] inactive [at 9.29 µM] | Potency [2] | Potency [3]

O=C(O)CCc1cccc(O)c1O[C@@H]1O[C@H](CO)[C@@H](O)[C@H](O)[C@H]1O
inactive: Potency [1] | Potency [3]

CC/C=C\C(O)C(O)C1=C(C)C(=O)C2(O1)C(=O)NC(OC)(C(=O)c1ccccc1)C2O (stereo unspecified)
inactive: Potency [1] | Potency [3]

C/C=C1/C[N+](C)([O-])C2Cc3c([nH]c4ccccc34)C(=O)CC1C2C(=O)OC (stereo unspecified)
inactive: Potency [1] | Potency [2] | Potency [3]

CC(CC12CCCN1C(=O)C1CCCN1C2=O)OC(N)=O (stereo unspecified)
inactive: Potency [1] | Potency [2] | Potency [3]

CN1CCCC1Cc1c[nH]c2ccc(CCS(=O)(=O)c3ccccc3)cc12 (stereo unspecified)
inactive: Potency [1] | Potency [2] | Potency [3]

Cc1ccc(Cl)cc1N(CC(=O)Nc1c(F)cccc1F)S(C)(=O)=O
inactive: Potency [1] | Potency [2] | Potency [3]

CCOC(=O)C(CCc1ccccc1)NC1CCCN2CCCC(C(=O)O)N2C1=O (stereo unspecified)
inactive: Potency [1] | Potency [2] | Potency [3]

CC[C@@H]1C(=O)O[C@]23C=C[C@@H]4C(C(=O)OC)=CO[C@H](O[C@@H]12)[C@@H]43
inactive: Potency [1] | Potency [3]

Cc1cccc(NC(=O)CN2CCC(c3ccccn3)CC2)c1
inactive: Potency [1] | Potency [2] | Potency [3]

CCC(C)C1NC(=O)C2CCCN2C(=O)C(CC(O)CO)OC(=O)CCNC(=O)C(C)N(C)C(=O)C(C(C)C)N(C)C1=O (stereo unspecified) (cyclo([X13]PI[NMeV][NMeA][βAla]); configuration not given here)
inactive: Potency [1] | Potency [2] | Potency [3]

CC(=O)/C=C/C1(O)C(C)=CC(=O)CC1(C)C (stereo unspecified)
inactive: Potency [1] | Potency [2] | Potency [3]

COC(=O)C[C@H]1C(C)(C)[C@H](OC(=O)C(C)C)C2CC3=C4CC(=O)O[C@@H](c5ccoc5)[C@]4(C)CCC3[C@@]1(C)C2=O (stereo partly specified)
inactive: Potency [1] | Potency [2] | Potency [3]

C=C1CCC(OC(C)=O)C2(C)CC3OC(=O)C(C)=C3CC12 (stereo unspecified)
inactive: Potency [1] | Potency [2] | Potency [3]

N#Cc1cc(-c2n[nH]c(-c3ccncc3)n2)ccn1
inactive: Potency [1] | Potency [2] | Potency [3]

O=C(OC[C@H]1O[C@H](O[C@]2(CO)O[C@H](CO)[C@@H](O)[C@@H]2O)[C@H](O)[C@@H](O)[C@@H]1O)c1ccc(O)cc1
inactive: Potency [1] | Potency [2] | Potency [3]

C=C1C[C@]23C[C@@]1(O)CC[C@H]2[C@@]12C=C[C@H](O)[C@@](C)(C(=O)O1)[C@H]2[C@@H]3C(=O)O
inactive: max response [4] -2.22% | outcome [8] | outcome [9] | outcome [10] | max response [5] 2.88% | max response [6] 3.04% | outcome [7] | Potency [1] | Potency [2] | Potency [3]
